Assay outcomes from PubChem BioAssay.
The list is not random: actives were taken first. Their share in the collection is about 3.4%.
LMP1 NFkB inh – EBV LMP1-driven NF-kappaB luciferase reporter inhibitors, primary screen, cell-based, luminescence, single point; inhibition, % at 12.5 µM; AID 504558, 2011; LMP1-induced NF-kappaB luciferase reporter cells; 350,000 tested, 0.69% active; in the data active = inhibition above about 41%;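 note: 0% = neutral control wells and 100% = reference inhibitor control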
TRPM1 prom inh – inhibitors of MITF-dependent TRPM1 promoter reporter, primary screen, cell-based, SK-MEL-5, single point, luciferase; SK-MEL-5 TRPM1 promoter luciferase, 24 h; AID 488899, 2010; inhibition, % at 12.5 µM; 330,000 tested, 0.83% active;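 active = mean inhibition across replicates of 60% or more, whatever share of single replicates reaches that level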
Shn3 inh set2 – reduction of Shn3 3'UTR firefly luciferase signal, primary screen, Schnurri-3 inhibitor project, cell-based, Clone20 osteoblasts, set 2; Clone20 osteoblast Shn3 3'UTR firefly luciferase, 24 h; inhibition, % at 12.5 µM; 360,000 tested, 0.52% active; AID 588674, 2011;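 active = mean inhibition of at least 75% with every replicate also reaching 75%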;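 note: 0% = median of neutral control wells and 100% = pilot-screen positive control compound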
TROY signal inh – inhibitors of TROY-driven NF-kB signaling, primary screen, Q293 LMP1-TROYcd cells, NF-kB luciferase, uHTS; Q293 LMP1-TROYcd NF-kB luciferase reporter, 4 h; 360,000 tested, 0.98% active; AID 1347056, 2019; inhibition, % at 10 µM;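 active = compounds whose plate-normalised and pattern-corrected inhibition of the luciferase reporter signal at the single screening dose is 50% or more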
TWEAK Fn14 block – inhibitors of TWEAK-Fn14 signaling, primary screen, luciferase reporter cells, uHTS. TWEAK-stimulated Fn14 reporter cells, luciferase luminescence, 8 h. 360,000 tested, 2% active. inhibition, % at 10 µM. AID 1159606, 2016; in the data active = inhibition above about 50%
HIF-2a block – HIF-2a reporter inhibitors, primary screen, luminescence, 786-0 RCC cells | 786-0 RCC cells HIF-2a reporter, luciferase luminescence, overnight | inhibition, % at 18.8 µM | 360,000 tested, 0.72% active | AID 624352, 2012;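 active = inhibition of the luminescence signal of 40% or more relative to plate controls, in a single-dose primary screen at 18.75 µM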
Mdm2 MdmX conf – retested Mdm2-MdmX interaction blockers, confirmation, cell-based, luminescence, single concentration, set 2. SaOS-2 split-luciferase Mdm2/MdmX complementation. AID 504601, 2011. 740 tested, 99% active. inhibition, % at 8 µM. shares compounds with HIF-2a block;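 active = mean inhibition of the luminescence signal across two replicates at or above 26 percent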
HIF-2a inh conf – HIF-2a reporter inhibitor retest, confirmation, luminescence, 786-0 RCC cells; shares compounds with HIF-2a block; HIF-2a luciferase reporter luminescence, overnight; inhibition, % at 18.8 µM; 1,800 tested, 56% active; AID 651580, 2012;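 active = mean inhibition across four replicates of at least 40 percent at the single tested concentration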
HIF-1a cs – HIF-1a luciferase reporter signal reduction – MiaPaCa-2 cells, single concentration, counter-screen for HIF-2a inhibitor project, confirmation. shares compounds with HIF-2a block. MiaPaCa-2 HIF-1a luciferase reporter, desferoxamine, overnight. inhibition, % at 18.8 µM. 1,800 tested, 72% active;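 active = mean inhibition of the reporter signal across four replicates at the single tested dose of 50% or more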
Starred values were filed as active, the others as inactive; ? = inconclusive; nt = no result given.

SMILES | LMP1 NFkB inh | TRPM1 prom inh | Shn3 inh set2 | TROY signal inh | TWEAK Fn14 block | HIF-2a block | HIF-2a inh conf | HIF-1a cs | others
O=C(Nc1ccc(Nc2ccncc2)cc1)c1ccc([N+](=O)[O-])cc1 | 17 | 86* | 48 | 10 | -11 | 48* | -23 | 27
COc1ccc(/C=C/c2cc(-c3ccc(C)cc3)o[n+]2C)cc1 | 11 | 88* | 83* | 26 | 58* | 43* | 54* | 103* | Mdm2 MdmX conf=102*
Cc1ccc(S(=O)(=O)N(CC(=O)Nc2ccc(C)cc2C)C(=O)N2CCN(C)CC2)cc1 | 2 | 7 | 0 | 2 | -11 | 17 | nt | nt
CCn1c(Cl)c(C=O)s/c1=N\S(=O)(=O)c1ccccc1 | 0 | 98* | 99* | 36 | 99* | 95* | 99* | 105* | Mdm2 MdmX conf=103*
CCOc1ccc(-c2cc(C(=O)Nc3ccc4c(c3)OCCO4)c3ccccc3n2)cc1 | -12 | -11 | 3 | -27 | 25 | -112 | nt | nt
CCC1=C(CC2NCCc3ccccc32)CC2c3cc(OC)c(OC)cc3CCN2C1 (stereo not drawn) | -2 | 70* | 74 | 36 | 41 | 41* | 39 | 104*
Cc1ccccc1-c1n[nH]nc1C1=CC(=O)CC(C)(C)C1 | 37 | nt | -6 | -11 | -1 | -5 | nt | nt
Cc1cccc(NC(=O)/C=C/c2ccc([N+](=O)[O-])s2)c1 | 88* | 95* | 91* | -39 | 85* | 49* | -163 | 103*
Cc1ccc(N(CCC#N)C(=O)CCl)cc1C | 2 | 34 | -8 | 3 | 56* | 33 | nt | nt | Mdm2 MdmX conf=103*
CCOc1cccc(/C=N/NC(=O)c2ccc3c(c2)OCCO3)c1O | 7 | 4 | 83 | -26 | -21 | -85 | nt | nt
CCCCNC(=O)C1C(c2ccc(OC)cc2)=Nc2ccccc2N1C(=O)Cc1cc(OC)cc(OC)c1 (stereo not drawn) | nt | nt | nt | nt | nt | -35 | nt | nt
CC(=O)N(C)C1=C(N2CCOCC2)C(=O)c2ccccc2C1=O | 30 | 89* | 77 | 32 | 74* | -26 | nt | nt | Mdm2 MdmX conf=75*
CCOC(=O)Cc1csc(NC(=S)NC(=O)c2ccc(C)cc2)n1 | -3 | -19 | 35 | 26 | 68* | 96* | 99* | 97*
COCCNC(=O)c1c[nH]c2ccc(S(=O)(=O)N3CCc4ccccc43)cc2c1=O | 15 | 44 | 46 | 9 | 38 | 47* | 18 | 93*
O=S(=O)(c1c(F)cccc1F)N(CCc1ccc(F)cc1)C[C@@H](O)COCc1ccccc1 | -2 | 2 | 0 | -2 | 19 | 5 | nt | nt
Cn1nnnc1Sc1ncnc2scc(-c3ccccc3Br)c12 | 10 | 58 | -4 | 30 | 39 | 49* | 25 | 75*
COC(=O)c1ccc(/C=C(\C#N)C(=O)NC(C)c2ccccc2)cc1 (stereo not drawn) | 9 | 81* | 38 | 29 | 57* | 67* | 48* | 105*
O=C(CCl)N(c1ccccc1)C1CCCCC1 | -18 | 95* | 97* | 6 | 33 | 61* | 92* | 106* | Mdm2 MdmX conf=103*
CC(=O)N1CCCc2cc(S(=O)(=O)N3CCCC(C(=O)N4CCN(c5ccccc5)CC4)C3)ccc21 (stereo not drawn) | 10 | 13 | 83 | 31 | 19 | 15 | nt | nt
Cc1ccc(/C=C/C(=O)NCCCN2CCN(CCCNC(=O)/C=C/c3ccc(C)cc3)CC2)cc1 | 3 | 10 | 0 | 0 | 18 | -9 | nt | nt
CC(C)(C)c1ccc(-c2noc(CCC(=O)Nc3cccnc3)n2)cc1 | 78* | 79* | 36 | 58* | 36 | 92* | 96* | -4
Cc1nc2nc(C)n(CCN3CCOCC3)c(=O)c2c(-c2cccc([N+](=O)[O-])c2)c1C(=O)CCCCCCCCCCN1CCC(c2ccccc2)(c2ccccc2)CC1 | 1 | 99* | ? | 49 | 96* | 84* | 17 | 107*
CC1=C(CO)C(=O)OC([C@@H](C)C2CC[C@H]3C4C[C@H]5O[C@]56[C@@H](O)C=CC(=O)[C@]6(C)C4CC[C@]23C)C1 (stereo partly drawn) | 83* | 106* | 98* | 49 | 103* | 94* | 97* | 107*
COCOc1ccc(-c2ncc(OC)nc2NC(=O)c2cc(C)oc2C)cc1 | nt | nt | 20 | -14 | -16 | -14 | nt | nt
Cc1occc1-c1nc(-c2ccncc2)no1 | -5 | -44 | 4 | -9 | -28 | -140 | nt | nt
SMILES | LMP1 NFkB inh | TRPM1 prom inh | Shn3 inh set2 | TROY signal inh | TWEAK Fn14 block | HIF-2a block | HIF-2a inh conf | HIF-1a cs | others
Fc1cccc2sc(Nc3nc4c(F)cccc4s3)nc12 | -25 | -13 | -23 | -7 | -29 | -124 | nt | nt
CN(C)CC(CCC(CN(C)C)C(O)(c1ccccc1)c1ccccc1)C(O)(c1ccccc1)c1ccccc1 (stereo not drawn) | nt | nt | nt | nt | nt | nt | nt | nt | Mdm2 MdmX conf=103*
Cc1nc(/C(=N/O)C(N)=O)cs1 | -8 | -11 | -6 | 31 | -10 | 45* | -11 | -5
COc1ccc(Cl)cc1NC(=O)CN(C)C(=O)c1sccc1-c1ccccc1 | -2 | 19 | 10 | 15 | 10 | 7 | nt | nt
COC12CC(=O)C(C(C)=O)=C(O)C1(C)c1c(O)c(C)c(O)c(C(C)=O)c1O2 (stereo not drawn) | nt | nt | 22 | -2 | 16 | 22 | nt | nt
COc1ccc(O)c(CNc2ccccc2F)c1 | 7 | -27 | -22 | -15 | -26 | -5 | nt | nt
COc1ccc(CC(C)CC(=O)Nc2ccc(OC)cc2)cc1 (stereo not drawn) | -3 | -2 | -2 | -16 | -15 | 8 | nt | nt
Cc1nc(S(=O)(=O)N(C)c2ccccc2)c(C#N)c(C)c1Cl | 19 | 21 | -10 | 14 | 48 | 14 | nt | nt | Mdm2 MdmX conf=103*
Cc1ccc(/C=C2\SC(=S)N(CCCC(=O)Nc3ccccn3)C2=O)cc1 | 56* | 79* | 72 | 68* | 79* | 84* | nt | nt | Mdm2 MdmX conf=93*
CCOC(=O)c1ccc(Oc2nc(N(C)C)nc(N(C)C)n2)cc1 | -1 | -4 | 4 | 4 | 19 | 19 | nt | nt
COc1ccc(-n2ncc(Cl)c(Cl)c2=O)cc1 | nt | nt | 98* | 56* | 98* | 95* | 96* | 107* | Mdm2 MdmX conf=102*
O=C(Nc1cccc(Cl)c1)Nc1nnc(-c2ccncc2)s1 | 11 | -3 | 35 | 50* | 76* | -14 | nt | nt | Mdm2 MdmX conf=102*
NC(=S)NC1CCS(=O)(=O)C1 (stereo not drawn) | -1 | -3 | 4 | -2 | -11 | 10 | nt | nt
